For eight compounds, Potency and outcome results are on record in PubChem BioAssay (Tox21).

Test [1] can be described thus: qHTS assay to identify aromatase inhibitors - cell viability counter screen (AID 743084).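 Also: cells stimulated with testosterone during compound exposure; nearly all actives have a fitted effect of over 55% in size.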
Test [2] addresses Aryl hydrocarbon receptor (Homo sapiens) (UniProt P35869). The test is described as follows: qHTS assay to identify small molecule that activate the aryl hydrocarbon receptor (AhR) signaling pathway (AID 743085). Also: nearly all actives have a fitted effect of over 15% in size. Also: potency is read from the fitted curve at half-maximal effect.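 As to activation: HG2L7.5c1 human HepG2 liver cells with stably integrated DRE-driven firefly reporter; series mostly up to about 70 µM.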 In outline: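 Compounds were tested in HepG2 hepatocellular carcinoma cells harbouring a stably integrated luciferase gene under control of 20 DREs. Increased reporter signal after 24 h treatment at 37C was taken as AhR activation.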

Test [3] can be described thus: qHTS assay to identify small molecule that activate the aryl hydrocarbon receptor (AhR) signaling pathway - cell viability counter screen (AID 743086).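 Also: HepG2 liver cells carrying the AhR DRE luciferase reporter; series mostly up to about 70 µM; nearly all actives have a fitted effect of over 45% in size.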 The method, boiled down:
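Cytotoxicity counter screen: CellTiter-Fluor signal (30 min, 37 C) in 4000 HepG2 cells/well carrying the DRE-luciferase reporter, following 24 h compound exposure at 37 C.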

Test [4] has as its target Peroxisome proliferator-activated receptor gamma (Homo sapiens) (UniProt P37231). The experiment in a line: qHTS assay to identify small molecule agonists of the peroxisome proliferator-activated receptor gamma (PPARg) signaling pathway (AID 743094; active = well fitted activation curve with a large enough effect in the signal ratio in the repeat runs, not every such curve was filed as active; the % refers to the signal ratio). The method, boiled down: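 GeneBLAzer PPARg UAS-bla HEK293H cells were plated, rested 5 h, then exposed to compounds for 17 h at 37C. Beta-lactamase activity was read by LiveBLAzer B/G FRET substrate fluorescence after 1 h at room temperature.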

The target is the same in test [5]. The experiment in a line: qHTS assay to identify small molecule antagonists of the peroxisome proliferator-activated receptor gamma (PPARg) signaling pathway (AID 743191; calls by dose curve; also: series mostly up to about 63 µM; nearly all actives have a fitted effect of over 30% in size). The method, boiled down: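 Beta-lactamase reporter under UAS control in HEK293H PPARg-bla cells; compound treatment 17 h at 37C. Read-out: fluorescence intensity after 1 h room-temperature incubation with LiveBLAzer B/G FRET substrate.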
(Quantitative high-throughput screening tests each substance at several concentrations.)

Test [6] is described as follows: qHTS assay to identify small molecule antagonists of the peroxisome proliferator-activated receptor gamma (PPARg) signaling pathway - cell viability counter screen (AID 743194). Also: nearly all actives have a fitted effect of over 55% in size. The method, boiled down: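 Viability was measured as CellTiter-Glo luminescence in GeneBLAzer PPARg UAS-bla HEK293H cells. These cells had been exposed 17 h at 37 C to compounds together with rosiglitazone at 50 nM final, with the beta-lactamase readout taken in the same wells.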

Test [7] in a line: qHTS assay for small molecule agonists of the antioxidant response element (ARE) signaling pathway (AID 743202; active = well fitted activation curve with a large enough effect in the signal ratio in the repeat runs, not every such curve was filed as active; the % refers to the signal ratio). The method, boiled down: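 Quantitative high-throughput format in HepG2 cells bearing an integrated ARE-beta-lactamase reporter. Compound exposure lasted 16 h at 37 C, and fluorescence was read 2 h after adding LiveBLAzer B/G substrate at room temperature.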
The nature of test [8]: qHTS assay for small molecule agonists of the antioxidant response element (ARE) signaling pathway - cell viability counter screen (AID 743203; calls by dose curve; also: nearly all actives have a fitted effect of over 55% in size). The method, boiled down:
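ARE-bla HepG2 cells were plated, rested 5 h at 37C/5% CO2, then exposed to compounds in DMSO for 16 h. Viability was read as CellTiter-Glo luminescence after 30 min at room temperature, in the same wells as the ARE screen.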

Test [9] is described as follows: qHTS assay for small molecule activators of the heat shock response signaling pathway - cell viability counter screen (AID 743209). Also: nearly all actives have a fitted effect of over 50% in size. The method, boiled down:
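HSE-bla HeLa cells plated overnight, then exposed to Tox21 compounds (23 nL in DMSO) for 5 h at 37 C. After the bla reporter read, CellTiter-Glo was added in the same wells and luminescence read after 30 min at room temperature.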

Test [10] can be described thus: qHTS assay for small molecule activators of the heat shock response signaling pathway (AID 743210; active = well fitted activation curve with a large enough effect in the signal ratio in the repeat runs, with a control signal flat, not every such curve was filed as active; the % refers to the signal ratio;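 also: HeLa cells with beta-lactamase reporter driven by heat shock elements; series mostly up to about 63 µM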). The method, boiled down:
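HeLa HSE-bla cells, overnight plating; cpd in DMSO 5 h, 37 C; LiveBLAzer B/G FRET substrate 2.5 h RT; fluorescence intensity read.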

A short description of test [11]: qHTS assay to identify small molecule agonists of the peroxisome proliferator-activated receptor delta (PPARd) signaling pathway - cell viability counter screen (AID 743211). Also: nearly all actives have a fitted effect of over 55% in size. In outline:
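Counter screen for cytotoxicity run in parallel with the PPARd reporter screen. Beta-lactamase reporter HEK293H cells exposed to compounds 17 h; ATP-based CellTiter-Glo luminescence quantified viability.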

Test [12] concerns the target Peroxisome proliferator-activated receptor delta (Homo sapiens) (UniProt Q03181). The test is described as follows: qHTS assay to identify small molecule agonists of the peroxisome proliferator-activated receptor delta (PPARd) signaling pathway (AID 743212; calls by dose curve). In outline: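 HEK293H PPARd-bla cells; 5 h preincubation 37 C/5% CO2; compound (DMSO) 37 C; LiveBLAzer B/G FRET substrate 2 h RT; fluorescence intensity.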

Test [13] is described as follows: qHTS assay to identify small molecule antagonists of the peroxisome proliferator-activated receptor delta (PPARd) signaling pathway - cell viability counter screen (AID 743213). Also: nearly all actives have a fitted effect of over 50% in size. The method, boiled down:
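Cytotoxicity counter screen: CellTiter-Glo luminescence read 30 min after addition, in the same wells as the reporter assay. There, PPARd UAS-bla HEK293H cells (3000/well) were treated 17 h at 37 C with compound and 300 nM L165041.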

Test [14] concerns the target Bile acid receptor (Homo sapiens) (UniProt Q96RI1). The test is described as follows: qHTS assay to identify small molecule antagonists of the farnesoid-X-receptor (FXR) signaling pathway (AID 743217; active = well fitted inhibition curve with a large enough effect in the signal ratio in the repeat runs, not every such curve was filed as active; the % refers to the signal ratio). The method, boiled down:
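FXR-UAS-bla HEK 293T cells (beta-lactamase reporter) given compound plus chenodeoxycholic acid (50 uM final), 16 h at 37C. LiveBLAzer B/G FRET substrate added for 2 h at room temperature; fluorescence read.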

Test [15] in a line: qHTS assay to identify small molecule agonists of the farnesoid-X-receptor (FXR) signaling pathway - cell viability counter screen (AID 743218). Also: nearly all actives have a fitted effect of over 45% in size. The method, boiled down:
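FXR-UAS-bla HEK 293T cells exposed to compounds for 16 h at 37C. Cytotoxicity read in the same wells by CellTiter-Glo luminescence after 30 min at room temperature, following the beta-lactamase FRET read.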

Test [16] addresses Bile acid receptor (Homo sapiens) (UniProt Q96RI1). The experiment in a line: qHTS assay to identify small molecule agonists of the farnesoid-X-receptor (FXR) signaling pathway (AID 743220; active = well fitted activation curve with a large enough effect in the signal ratio in the repeat runs, not every such curve was filed as active; the % refers to the signal ratio). The method, boiled down:
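Beta-lactamase reporter under UAS control in GeneBLAzer FXR HEK 293T cells (5000/well) measured with LiveBLAzer FRET substrate after 2 h at room temperature. Compound exposure lasted 16 h at 37C.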

Test [17] has as its target Vitamin D3 receptor (Homo sapiens) (UniProt P11473). The test is described as follows: qHTS assay to identify small molecule agonists of the vitamin D receptor (VDR) signaling pathway (AID 743222; calls by dose curve). In outline:
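VDR-bla cells plated 4 h at 37 C, then exposed to compounds for 16 h at 37 C. Beta-lactamase reporter activity measured by fluorescence after 2 h room-temperature loading with LiveBLAzer B/G FRET substrate.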

For test [18] the target is unchanged. The test is described as follows: qHTS assay to identify small molecule antagonists of the vitamin D receptor (VDR) signaling pathway (AID 743223; active = well fitted inhibition curve with a large enough effect in the signal ratio in the repeat runs, not every such curve was filed as active; the % refers to the signal ratio). In outline: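 Cells carrying a VDR-driven beta-lactamase reporter (VDR-bla) were co-treated with compound and 3 nM final 1alpha,25-dihydroxyvitamin D3 for 16 h at 37C; reporter activity was measured as FRET substrate fluorescence after 2 h at room temperature.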

A short description of test [19]: qHTS assay to identify small molecule antagonists of the farnesoid-X-receptor (FXR) signaling pathway - cell viability counter screen (AID 743221; active = well fitted cell-killing curve with a large enough effect in the repeat runs, not every such curve was filed as active; also: nearly all actives have a fitted effect of over 50% in size). The method, boiled down:
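Multiplexed counter screen: viability of FXR-bla HEK 293T cells under agonist stimulation by chenodeoxycholic acid (50 uM, final) and test compound for 16 h at 37 C, measured by CellTiter-Glo luminescence in the reporter wells.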

For test [20], the target named is Peroxisome proliferator-activated receptor delta (Homo sapiens) (UniProt Q03181). The experiment in a line: qHTS assay to identify small molecule antagonists of the peroxisome proliferator-activated receptor delta (PPARd) signaling pathway (AID 743215; active = well fitted inhibition curve with a large enough effect in the signal ratio in the repeat runs, not every such curve was filed as active; the % refers to the signal ratio;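 also: cells stimulated with agonist L165041 at 300 nM final during compound exposure; series mostly up to about 62 µM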). The method, boiled down: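 PPARd-bla HEK293H cells (UAS-bla reporter) preincubated 5 h, then given compound plus 300 nM final L165041 agonist for 17 h at 37 C. Beta-lactamase activity read by LiveBLAzer B/G FRET substrate fluorescence after 2 h at room temperature.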

Where “and” joins values, the source holds several entries; their conditions need not be identical. Equal entries are not always repeated. Records with an inconclusive call do not appear. Calls of active or inactive are those of the source. Unless noted, calls follow the shape of the dose curve; as a rule, active = well fitted curve in the direction sought with a large enough effect in the repeat runs; inconclusive = weak or mixed curves; inactive = no such curve, though single readings can be large; an effect the other way counts as inactive or inconclusive.

Chain of Aryl hydrocarbon receptor (Homo sapiens) (P35869 whole entry, looked up): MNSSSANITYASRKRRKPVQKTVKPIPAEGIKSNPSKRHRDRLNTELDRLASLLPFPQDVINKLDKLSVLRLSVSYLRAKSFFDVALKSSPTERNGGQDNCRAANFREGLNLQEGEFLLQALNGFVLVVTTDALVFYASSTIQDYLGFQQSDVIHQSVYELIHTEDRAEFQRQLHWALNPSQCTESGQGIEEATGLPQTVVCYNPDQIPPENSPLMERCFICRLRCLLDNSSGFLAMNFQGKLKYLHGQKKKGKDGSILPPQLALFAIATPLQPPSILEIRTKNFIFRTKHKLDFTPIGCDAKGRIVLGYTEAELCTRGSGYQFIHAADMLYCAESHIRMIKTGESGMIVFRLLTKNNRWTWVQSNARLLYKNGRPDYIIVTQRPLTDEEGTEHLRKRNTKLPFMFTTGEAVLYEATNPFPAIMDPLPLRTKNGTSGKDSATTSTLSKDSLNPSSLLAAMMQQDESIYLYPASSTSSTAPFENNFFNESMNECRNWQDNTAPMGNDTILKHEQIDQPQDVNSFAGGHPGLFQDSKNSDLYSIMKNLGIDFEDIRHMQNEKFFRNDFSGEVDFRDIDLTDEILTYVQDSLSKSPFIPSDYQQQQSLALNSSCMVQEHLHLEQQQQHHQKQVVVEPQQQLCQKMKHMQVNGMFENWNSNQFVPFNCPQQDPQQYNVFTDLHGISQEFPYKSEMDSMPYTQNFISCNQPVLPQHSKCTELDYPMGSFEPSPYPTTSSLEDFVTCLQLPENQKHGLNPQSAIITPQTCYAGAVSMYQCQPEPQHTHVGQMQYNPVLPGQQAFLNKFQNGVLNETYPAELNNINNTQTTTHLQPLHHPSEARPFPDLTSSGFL
Chain of Peroxisome proliferator-activated receptor gamma (Homo sapiens) (P37231 whole entry, looked up): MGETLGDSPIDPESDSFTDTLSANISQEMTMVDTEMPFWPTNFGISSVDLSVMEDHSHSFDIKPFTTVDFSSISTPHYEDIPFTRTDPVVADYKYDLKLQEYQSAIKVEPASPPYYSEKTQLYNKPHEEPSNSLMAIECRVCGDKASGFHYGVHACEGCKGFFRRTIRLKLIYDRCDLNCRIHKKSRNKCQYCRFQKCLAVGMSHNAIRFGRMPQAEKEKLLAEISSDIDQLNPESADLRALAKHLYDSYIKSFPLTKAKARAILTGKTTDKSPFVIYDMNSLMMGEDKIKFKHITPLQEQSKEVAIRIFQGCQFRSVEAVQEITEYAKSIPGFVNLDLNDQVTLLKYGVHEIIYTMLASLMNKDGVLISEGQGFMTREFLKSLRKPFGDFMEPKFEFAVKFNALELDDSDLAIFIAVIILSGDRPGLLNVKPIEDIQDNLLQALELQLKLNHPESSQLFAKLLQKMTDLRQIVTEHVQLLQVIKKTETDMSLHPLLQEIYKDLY
Chain of Vitamin D3 receptor (Homo sapiens) (P11473 whole entry, looked up): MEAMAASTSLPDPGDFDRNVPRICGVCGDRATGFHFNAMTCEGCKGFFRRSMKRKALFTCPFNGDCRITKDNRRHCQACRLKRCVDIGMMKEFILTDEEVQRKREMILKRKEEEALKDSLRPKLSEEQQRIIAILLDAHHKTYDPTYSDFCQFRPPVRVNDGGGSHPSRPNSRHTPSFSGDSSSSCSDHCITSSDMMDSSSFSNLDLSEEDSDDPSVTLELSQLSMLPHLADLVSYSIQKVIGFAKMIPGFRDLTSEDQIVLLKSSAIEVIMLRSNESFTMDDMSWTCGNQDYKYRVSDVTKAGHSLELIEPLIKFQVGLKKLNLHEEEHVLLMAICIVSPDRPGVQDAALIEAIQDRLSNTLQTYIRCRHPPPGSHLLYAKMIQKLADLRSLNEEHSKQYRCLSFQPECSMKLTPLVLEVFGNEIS
Chain of Peroxisome proliferator-activated receptor delta (Homo sapiens) (Q03181 whole entry, looked up): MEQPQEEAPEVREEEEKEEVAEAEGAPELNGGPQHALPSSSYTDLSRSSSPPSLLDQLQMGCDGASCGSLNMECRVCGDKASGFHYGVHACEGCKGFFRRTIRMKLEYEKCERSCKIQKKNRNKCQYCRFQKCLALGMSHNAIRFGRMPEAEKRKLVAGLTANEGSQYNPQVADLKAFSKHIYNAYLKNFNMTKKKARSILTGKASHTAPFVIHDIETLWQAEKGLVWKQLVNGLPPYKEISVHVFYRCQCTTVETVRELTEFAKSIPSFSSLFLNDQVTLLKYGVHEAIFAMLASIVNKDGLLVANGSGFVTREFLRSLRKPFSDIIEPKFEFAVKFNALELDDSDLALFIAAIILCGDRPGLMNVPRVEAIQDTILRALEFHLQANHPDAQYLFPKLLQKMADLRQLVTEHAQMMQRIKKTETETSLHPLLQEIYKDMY
Chain of Bile acid receptor (Homo sapiens) (Q96RI1 whole entry, looked up): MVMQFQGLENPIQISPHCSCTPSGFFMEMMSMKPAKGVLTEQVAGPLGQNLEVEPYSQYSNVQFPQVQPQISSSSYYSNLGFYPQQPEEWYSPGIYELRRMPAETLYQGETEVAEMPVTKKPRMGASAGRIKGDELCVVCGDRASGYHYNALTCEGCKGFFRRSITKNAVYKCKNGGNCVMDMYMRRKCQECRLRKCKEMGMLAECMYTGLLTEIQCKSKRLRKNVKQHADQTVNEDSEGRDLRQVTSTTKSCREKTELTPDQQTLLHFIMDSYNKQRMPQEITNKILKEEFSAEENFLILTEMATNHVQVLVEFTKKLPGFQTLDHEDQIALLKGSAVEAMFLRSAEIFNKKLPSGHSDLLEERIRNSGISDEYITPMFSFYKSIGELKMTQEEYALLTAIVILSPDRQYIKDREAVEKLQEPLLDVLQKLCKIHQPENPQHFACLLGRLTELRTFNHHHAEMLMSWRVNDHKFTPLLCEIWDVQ

As to `CC(=O)[C@@]1(O)CC[C@H]2[C@@H]3C[C@H](C)C4=CC(=O)C=C[C@]4(C)[C@@]3(F)[C@@H](O)C[C@@]21C`, the Potency result in test [1], in test [2], in test [3], in [5], in test [6] and in test [7] was “inactive” in each case. The Potency entry in test [8], in [9], in test [11], in [13], in [14] and in [15] was “inactive” throughout. For the same compound, the result in [4], in test [10], in [12], in [16], in test [17] and in test [18] was inactive.
Take `C=CC(C)(O)CCC=C(C)C` (centres undefined): the Potency entry in test [1], in test [2], in [3], in test [5], in test [6] and in [7] was “inactive” in each case. For the same compound, the Potency result in test [8], in [9], in test [11], in [13], in [14] and in test [15] was “inactive” each time. The outcome in [4], in test [10], in [16], in [17] and in [18] was inactive.
On to `COc1ccc2nc(N)sc2c1`, for which the Potency result in test [1], in [3], in test [5], in test [7], in [8] and in [9] was “inactive” in each case. For the same compound, the Potency entry in test [11], in test [13] and in [15] was “inactive” each time. Besides, the Potency in test [2] is 48.6 µM (active) and 27.3 µM (active). In addition, the compound was classed as inactive in test [4], in test [17] and in test [18].
With `NC[C@H](O)c1ccc(O)c(O)c1`, the Potency entry in [1], in test [2], in [3], in test [5], in test [8] and in test [9] was “inactive” throughout. Also, the Potency result in test [11], in test [13], in test [15] and in test [19] was “inactive” each time. Moreover, the call in [4] and in test [10] was inactive.
Consider `CC(C)[N+](C)(CCOC(=O)C1c2ccccc2Oc2ccccc21)C(C)C`, for which the Potency entry in test [1], in test [2], in test [3], in test [5], in test [6] and in test [7] was “inactive” each time. Further, the Potency result in [8], in test [9], in [11], in [13], in [14] and in test [15] was “inactive” throughout. The call in test [4], in test [10], in [12], in [20], in test [16] and in test [17] was inactive. Besides, the compound was called inactive in [18].
`c1ccc2ncccc2c1`: the Potency result in [1], in test [2], in test [3], in test [5], in test [7] and in test [8] was “inactive” throughout. Also, the Potency result in test [9], in test [11], in test [13] and in [15] was “inactive” throughout. Besides, the outcome in test [4], in test [10], in test [12] and in [20] was inactive.
For the compound `O=C(O)CCCC(=O)O`, the Potency entry in test [1], in test [2], in [3], in test [5], in test [6] and in test [7] was “inactive” in each case. Besides, the Potency entry in test [8], in test [9], in [11], in [13] and in test [15] was “inactive” in each case. Further, the outcome in test [4], in test [10], in test [12] and in test [20] was inactive.
Take `CC(=O)Oc1ccc(C(c2ccc(OC(C)=O)cc2)c2ccccn2)cc1`: the Potency entry in [1], in test [2], in test [3], in [5], in test [6] and in [7] was “inactive” each time. The Potency entry in [8], in test [9], in [11], in test [13] and in test [15] was “inactive” in each case. For the same compound, the call in test [4], in [10], in test [12], in test [20] and in test [18] was inactive.
